We go through 15 molecules from PubChem BioAssay.

Experiment [1] deals with TRPC4 beta (transient receptor potential cation channel C4), mouse. Description: activators of mouse TRPC4 channel, confirmation, cell-based, Fluo4 calcium, HEK293 TRPC4beta/mu-opioid, duplicates, 10 µM (AID 2426;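 active = fluorescence ratio normalized to control raised more than 50% in primary screen plus both repeat runs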). The note with it: Fluo4 calcium fluorescence, at 10 µM; active compounds read high.
For experiment [2], the system named is transient receptor potential cation channel C4 beta (TRPC4), mouse. In words: activators of mouse TRPC4 channel, confirmation, cell-based, second round, Fluo4, HEK293 TRPC4beta/mu-opioid, 1 µM (AID 2461;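 active = primary screen active and over 50% activation in each of two duplicate runs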). The note with it: Fluo4 calcium fluorescence, at 1 µM; active compounds read high.
The subject of experiment [3] is TRPC4 (transient receptor potential cation channel C4 beta), mouse. Description: positive allosteric modulators of mouse TRPC4, confirmation, cell-based, second round, Fluo-4, HEK293 TRPC4beta/mu-opioid, 1 µM (AID 2554;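 active = primary screen hit whose fluorescence ratio, in both repeats, exceeds the weak agonist control mean by 3 SD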). Conditions: DAMGO EC20, Fluo-4 calcium flux, at 1 µM; active compounds read high. A general note: A change in cytosolic calcium serves as a functional read-out for many receptors and channels.

Experiment [4] has as its system TRPC4 beta (transient receptor potential cation channel C4), mouse. In words: positive allosteric modulators of mouse TRPC4, confirmation, cell-based, Fluo-4, HEK293 TRPC4beta/mu-opioid (AID 2555;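 active = primary screen hit whose calcium fluorescence ratio, in both repeats, exceeds the weak agonist control mean by 3 SD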). Conditions: DAMGO EC20, Fluo-4 calcium flux, at 10 µM; active compounds read high.
The target in experiment [5] is Short transient receptor potential channel 4 (Mus musculus) (UniProt Q9QUQ5). In words: inhibitors of mouse TRPC4 channel, confirmation, cell-based, Fluo4, HEK293 TRPC4beta/mu-opioid (AID 2636;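 active = calcium signal cut by more than 3 SD below the full-agonist control yet still positive, in both repeats and the earlier primary screen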). Conditions: DAMGO, Fluo4 calcium flux, at 10 µM; active compounds read high.
For experiment [6] the target is unchanged. Description: inhibitors of mouse TRPC4 channel, confirmation, cell-based, second round, Fluo4, HEK293 TRPC4beta/mu-opioid, 1 µM (AID 2637). The note with it: Fluo4 calcium flux, DAMGO, at 1 µM; active compounds read high.
Experiment [7] shares this target. In words: mouse TRPC4 channel activators, dose response, cell-based, HEK293 TRPC4/mu-opioid, Fluo-4 calcium (AID 434937;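 active = primary screen activator hit with a dose response curve and TRPC4 channel activation at any tested dose; inactive = no activation, no dose response, or not a primary hit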).
Experiment [8] has the same target. Description: TRPC4 positive allosteric modulators, dose response, cell-based, HEK293 TRPC4/mu-opioid, Fluo-4 calcium, EC20 DAMGO (AID 434941;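 active = earlier screen potentiator hit that boosts the TRPC4 ion channel at some dose, with a dose response; inactive = no potentiation, no dose response, or not a prior hit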;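 note: calcium entry triggered by an EC20 dose of DAMGO at the co-expressed mu-opioid receptor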).
Experiment [9] shares this target. In words: mouse TRPC4 channel inhibitors, dose response, cell-based, HEK293 TRPC4/mu-opioid, Fluo-4 calcium (AID 434942;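 active = primary screen inhibitor hit that blocks the TRPC4 channel at some tested dose, yielding a dose curve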).
The target in experiment [10] is Short transient receptor potential channel 6 (Mus musculus) (UniProt Q61143). In words: inhibition of mouse TRPC6 channel, confirmation, selectivity assay for TRPC4 inhibitor project, cell-based, HEK293, membrane potential dye, duplicate (AID 434948;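 active = active in primary screen and both duplicates, each dropping signal beyond three positive-control SD with fluorescence still positive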). Conditions: HEK293 TRPC6, membrane potential dye fluorescence, at 10 µM, stimulated with maximal-effect acetylcholine; active compounds read high.

The target is the same in experiment [11]. In words: activation of mouse TRPC6 channel, confirmation, selectivity assay for TRPC4 activator project, cell-based, HEK293, membrane potential dye, duplicate (AID 434950;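 active = membrane potential signal rise above negative control mean plus 3 SD in both duplicates, also active in the earlier TRPC4 screen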). Conditions: HEK293 TRPC6, membrane potential fluorescence, at 10 µM; active compounds read high.
Experiment [12] has the same target. In words: TRPC6 potentiation by TRPC4 potentiator hits, confirmation, selectivity assay for TRPC4 potentiator project, HEK293 cells, membrane potential dye, duplicate (AID 434952;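 active = compound raising the membrane signal above positive-control mean plus 3 SD in both repeats, and a primary screen hit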). The note with it: HEK293 TRPC6, membrane potential dye fluorescence, at 10 µM, maximal acetylcholine added after compound; active compounds read high.
In experiment [13] the target is Short transient receptor potential channel 4 (Mus musculus) (UniProt Q9QUQ5). Description: calcium flux activators in TRPC4/5HT1a cells, counter-screen for TRPC4 activator project, cell-based, second counter screen, HEK293 TRPC4/5HT1a, Fluo-4 (AID 434977;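 active = calcium signal rise above buffer-control mean plus 5 SD in both duplicates, and also a hit in the primary screen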;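 for activation: plate controls were assay buffer for no effect and maximal serotonin response for full effect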). Conditions: Fluo-4 calcium flux, at 10 µM; active compounds read high.
A short description of experiment [14]: calcium flux inhibitors in TRPC4/5HT1a cells, confirmation, counter-screen for TRPC4 inhibitor project, cell-based, second counter screen, HEK293 TRPC4/5HT1a, Fluo-4 (AID 434978;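 active = primary screen active whose calcium signal fell more than 3 SD beyond the full-serotonin control mean in both duplicate plates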;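 note: serotonin given first at submaximal then at maximal dose after compound preincubation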). Conditions: Fluo-4 calcium flux, at 10 µM, serotonin added to trigger calcium flux; active compounds read high.
For experiment [15], the system named is TRPC4 (mouse), co-expressed with 5HT1a in HEK293. Description: calcium flux potentiators in TRPC4/5HT1a cells, confirmation, counter-screen for TRPC4 potentiator project, cell-based, second counter screen, HEK293 TRPC4/5HT1a, Fluo-4 (AID 434979;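 active = signal rise over 3 SD above mean of control wells given weak agonist, in both repeats and first screen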). The note with it: Fluo-4 calcium flux, at 10 µM, serotonin added at its EC20 dose; active compounds read high.
Experiment [16] can be described thus: calcium flux activation in mu-opioid HEK293 cells, confirmation, counter-screen for TRPC4 activator project, cell-based, HEK293 mu-opioid receptor line (AID 449723;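 active = hit in primary screen, with calcium signal over 5 SD above buffer well mean in both duplicates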;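 note: counter screen cells carry the mu-opioid receptor alone and lack TRPC4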). Conditions: Fluo-4 calcium fluorescence, at 10 µM; active compounds read high.
Experiment [17] can be described thus: calcium flux enhancement in mu-opioid HEK293 cells, confirmation, counter-screen for TRPC4 allosteric potentiator project, cell-based, HEK293 mu-opioid receptor line (AID 449724;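 active = calcium signal rise more than 3 SD above the low-dose agonist control mean, in both duplicate plates and the primary screen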;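 note: HEK293 cells carrying mu-opioid receptor only with no TRPC4 channel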). Conditions: Fluo-4 calcium flux, at 10 µM, compound added before EC20 DAMGO stimulus; active compounds read high.

For part of these data: Potency and affinity values are given separately. Active and inactive are the calls of the source.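 Rule for the calls, unless noted: active = calcium signal ratio cut to more than 3 SD under the fully stimulated control mean yet still positive, in both repeats and the primary screen; inactive = the rest.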

Short transient receptor potential channel 6 (Mus musculus), sequence (Q61143 whole entry, looked up): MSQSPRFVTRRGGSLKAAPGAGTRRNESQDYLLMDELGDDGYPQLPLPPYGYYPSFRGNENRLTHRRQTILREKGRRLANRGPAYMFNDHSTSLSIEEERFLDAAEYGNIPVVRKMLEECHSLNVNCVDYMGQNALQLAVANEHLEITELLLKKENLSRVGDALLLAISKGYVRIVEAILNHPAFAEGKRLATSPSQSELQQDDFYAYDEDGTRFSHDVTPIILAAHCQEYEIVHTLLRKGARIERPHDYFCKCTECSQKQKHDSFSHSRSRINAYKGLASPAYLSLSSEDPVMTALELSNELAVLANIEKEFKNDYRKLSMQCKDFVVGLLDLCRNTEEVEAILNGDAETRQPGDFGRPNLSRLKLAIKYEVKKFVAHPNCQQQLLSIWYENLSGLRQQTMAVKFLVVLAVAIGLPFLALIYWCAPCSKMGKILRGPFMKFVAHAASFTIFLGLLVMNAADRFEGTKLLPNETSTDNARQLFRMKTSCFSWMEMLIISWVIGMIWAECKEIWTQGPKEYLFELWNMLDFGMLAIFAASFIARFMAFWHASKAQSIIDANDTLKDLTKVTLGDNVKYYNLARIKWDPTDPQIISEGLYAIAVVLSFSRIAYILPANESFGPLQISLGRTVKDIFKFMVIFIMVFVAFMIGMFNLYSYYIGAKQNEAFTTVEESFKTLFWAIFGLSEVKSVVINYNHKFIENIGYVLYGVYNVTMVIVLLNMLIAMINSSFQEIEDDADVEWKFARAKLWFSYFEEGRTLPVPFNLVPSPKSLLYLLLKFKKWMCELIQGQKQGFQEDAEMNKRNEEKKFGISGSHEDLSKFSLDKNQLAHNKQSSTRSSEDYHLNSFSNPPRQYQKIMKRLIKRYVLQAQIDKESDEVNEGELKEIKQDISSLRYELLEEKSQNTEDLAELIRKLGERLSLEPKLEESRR
Short transient receptor potential channel 4 (Mus musculus), sequence (Q9QUQ5 whole entry, looked up): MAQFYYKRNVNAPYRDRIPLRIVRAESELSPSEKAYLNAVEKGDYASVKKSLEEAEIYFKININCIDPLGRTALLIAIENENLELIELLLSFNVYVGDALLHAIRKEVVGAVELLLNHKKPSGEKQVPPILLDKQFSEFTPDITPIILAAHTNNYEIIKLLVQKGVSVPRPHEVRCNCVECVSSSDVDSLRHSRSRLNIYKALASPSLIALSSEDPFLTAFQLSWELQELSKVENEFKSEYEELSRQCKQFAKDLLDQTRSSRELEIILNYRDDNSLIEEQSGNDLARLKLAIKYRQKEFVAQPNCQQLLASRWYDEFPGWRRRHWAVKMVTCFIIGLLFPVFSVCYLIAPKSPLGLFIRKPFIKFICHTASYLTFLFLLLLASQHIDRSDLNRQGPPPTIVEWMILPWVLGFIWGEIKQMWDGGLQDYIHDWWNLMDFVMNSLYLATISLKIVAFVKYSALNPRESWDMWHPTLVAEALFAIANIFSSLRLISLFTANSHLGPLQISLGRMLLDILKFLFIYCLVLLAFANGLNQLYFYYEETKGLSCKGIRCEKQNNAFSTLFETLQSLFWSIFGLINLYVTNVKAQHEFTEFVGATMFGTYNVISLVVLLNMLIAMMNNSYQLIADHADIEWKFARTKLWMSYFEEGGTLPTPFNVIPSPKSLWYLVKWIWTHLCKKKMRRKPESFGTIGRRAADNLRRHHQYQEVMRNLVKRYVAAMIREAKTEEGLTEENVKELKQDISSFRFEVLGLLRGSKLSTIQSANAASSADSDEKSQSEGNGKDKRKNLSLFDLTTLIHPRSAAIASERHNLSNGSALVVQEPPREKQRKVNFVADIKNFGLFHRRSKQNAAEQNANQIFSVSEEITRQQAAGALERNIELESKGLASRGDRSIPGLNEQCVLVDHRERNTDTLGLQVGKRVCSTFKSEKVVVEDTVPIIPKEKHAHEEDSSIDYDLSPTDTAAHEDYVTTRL

For the molecule `O=C(Cn1nc(-c2ccccc2)ccc1=O)NCCN1CCN(Cc2ccccc2)CC1`, the outcome in experiment [1], in experiment [2], in experiment [3], in experiment [4], in experiment [5] and in [6] was inactive. Besides, the outcome in [7], in experiment [8], in experiment [9], in experiment [10], in [11] and in experiment [12] was inactive. Besides, the result in experiment [13], in [14], in [16] and in experiment [17] was inactive. Also, in experiment [15], the potentiation was 13% (active).

Turning to `C=C(C)COc1ccc(-c2[nH]ncc2Oc2ccc(OC)cc2)c(O)c1`, the outcome in experiment [1], in [2], in experiment [3], in experiment [4], in experiment [5] and in experiment [6] was inactive. For the same molecule, the result in experiment [7], in [8], in [9], in experiment [10], in experiment [11] and in experiment [12] was inactive. In addition, the outcome in experiment [13], in experiment [14], in experiment [15], in experiment [16] and in [17] was inactive.

As to `Clc1ccc(Cl)c(OCCCCN2CCNCC2)c1`, the outcome in experiment [1], in experiment [2], in experiment [3], in experiment [5], in experiment [6] and in experiment [7] was inactive. In addition, the outcome in [8], in experiment [9], in experiment [10], in experiment [11], in experiment [12] and in experiment [13] was inactive. Moreover, the outcome in [14], in experiment [16] and in experiment [17] was inactive. Further, the potentiation in experiment [4] was 13% (active); in [15], 6.61% (active).

As to `CC1(C#CC[N+]2(C)CCCCC2)CCC2C(O1)c1ccccc1OC2(C)C` (stereo not given), the result in [1], in experiment [2], in [5], in experiment [6], in experiment [7] and in experiment [8] was inactive. The outcome in experiment [9], in experiment [10], in experiment [11], in [12], in experiment [13] and in experiment [14] was inactive. Moreover, the outcome in [15], in [16] and in experiment [17] was inactive. The potentiation is 8% (active) in [3] and 21% (active) in experiment [4].

Consider `Cc1cc(S(=O)(=O)N2CCC(N3CCCCC3)CC2)ccc1-n1cnnn1`, for which the result in [1], in experiment [2], in experiment [5], in [6], in [7] and in [8] was inactive. Besides, the outcome in [9], in [10], in [11], in [12], in experiment [13] and in [14] was inactive. Besides, the outcome in experiment [16] and in [17] was inactive. Moreover, the potentiation in experiment [3] was 11% (active); in experiment [4] it was 11% (active); in experiment [15], 19.1% (active).

Turning to `C/C=C(/C)C(=O)O[C@@H]1c2cc(OC)c(OC)c(OC)c2-c2c(cc3c(c2OC)OCO3)C[C@H](C)[C@]1(C)O`, the result in experiment [1], in experiment [2], in [3], in experiment [4], in [5] and in experiment [6] was inactive. Moreover, the result in [7], in experiment [8], in [9], in experiment [10], in experiment [11] and in experiment [12] was inactive. For the same molecule, the outcome in experiment [13], in experiment [14], in [15], in [16] and in experiment [17] was inactive.

For the molecule `COc1ccc(CCNC(=O)C2CCN(C(=O)c3ccc(C(C)(C)C)cc3)CC2)cc1`, the outcome in [1], in experiment [2], in experiment [3], in experiment [4], in experiment [5] and in [6] was inactive. Also, the outcome in experiment [7], in [8], in experiment [9], in experiment [10], in experiment [11] and in [12] was inactive. For the same molecule, the outcome in experiment [13], in experiment [14], in experiment [15], in experiment [16] and in [17] was inactive.

With `CCCCCCc1cc2cc(-c3nnc(-c4cc(OC)c(OC)c(OC)c4)o3)c(=O)oc2cc1O`, the result in experiment [1], in experiment [2], in experiment [3], in experiment [5], in experiment [6] and in [7] was inactive. Also, the result in experiment [8], in [9], in experiment [10], in experiment [11], in experiment [12] and in experiment [13] was inactive. In addition, the result in experiment [14] and in [16] was inactive. The potentiation in experiment [4] is 37% (active); in experiment [15], 16.1% (active). The activation in experiment [17] was 4130% (active).

On to `O=C1Cc2ccccc2Sc2c(OCCN3CCCCC3)cccc21`, for which the outcome in [1], in experiment [2], in experiment [3], in experiment [4], in experiment [5] and in experiment [6] was inactive. Besides, the outcome in experiment [7], in experiment [8], in experiment [9], in experiment [10], in [11] and in [12] was inactive. The result in experiment [13], in experiment [14], in [15], in experiment [16] and in [17] was inactive.

Take `CCn1c(/C=C/Nc2ccccc2)[n+](CC)c2ccc(Cl)cc21`: the outcome in experiment [1], in [2], in experiment [3], in experiment [4], in experiment [5] and in [6] was inactive. Further, the outcome in experiment [7], in experiment [8], in [9], in [10], in [11] and in experiment [12] was inactive. The outcome in experiment [13], in experiment [14], in experiment [15], in experiment [16] and in [17] was inactive.

With `CC(=O)Oc1c(C)cc(O)c2ccccc12`, the result in experiment [1], in experiment [2], in experiment [3], in experiment [4], in experiment [5] and in [6] was inactive. In addition, the outcome in experiment [7], in [8], in experiment [9], in experiment [10], in experiment [11] and in experiment [12] was inactive. For the same molecule, the result in [13], in experiment [14], in [15], in [16] and in experiment [17] was inactive.

As for `O=C(NCC(c1ccco1)N1CCc2ccccc2C1)c1ccc(F)cc1` (stereo not given), the result in experiment [1], in experiment [2], in [3], in experiment [4], in experiment [5] and in experiment [6] was inactive. Moreover, the result in experiment [7], in experiment [8], in experiment [9], in [10], in [11] and in [12] was inactive. Moreover, the outcome in experiment [13], in experiment [14], in experiment [15], in [16] and in experiment [17] was inactive.

Consider `Cc1ccc(C2N(c3cccc(Cl)c3)C(=O)C3CCCN32)o1` (stereo not given), for which the outcome in experiment [1], in experiment [2], in experiment [5], in [6], in [7] and in [8] was inactive. Also, the result in [9], in experiment [10], in experiment [11], in experiment [12], in [13] and in experiment [14] was inactive. Besides, the outcome in experiment [16] and in experiment [17] was inactive. Moreover, the potentiation in [3] was 19% (active); in [4], 16% (active); in [15] it was 13.4% (active).

Regarding `CCOC(=O)c1cn(Cc2ccccc2)c(C(=O)OC(C)(C)C)c1O`, the outcome in [1], in experiment [2], in experiment [3], in experiment [4], in experiment [5] and in experiment [6] was inactive. Also, the outcome in experiment [7], in experiment [8], in [9], in [10], in experiment [11] and in experiment [12] was inactive. The result in experiment [14], in experiment [15] and in [17] was inactive. Moreover, the figures for the activation in [13] and in [16] were 54.1% (active) and 21.1% (active), respectively.

In the case of `Nc1nn2c(C(F)(F)F)cc(=O)[nH]c2c1N=Nc1cccc(F)c1`, the outcome in experiment [1], in experiment [2], in experiment [3], in experiment [4], in experiment [5] and in experiment [6] was inactive. Also, the outcome in experiment [7], in experiment [8], in [9], in experiment [10], in [11] and in [12] was inactive. The result in [13], in [14], in experiment [15], in [16] and in experiment [17] was inactive.
